PubChem BioAssay (EPA / NIEHS)
Where “and” joins values, the source holds several entries; their conditions need not be identical. Equal entries are not always repeated. Some structures have more than one record in an assay (separate samples or runs), and their calls can disagree. Calls of active or inactive are those of the source. Rule for the calls: active = hit-call score of the fitted dose curve at least 0.9, where 1 is the maximum; inactive = score below 0.9.

What follows are molecules tested on CD40, CD40 (gene 958) (assay: BSK_SAg_CD40: BioMAP Diversity Plus: SAg Assay for CD40 Biomarker Activity (AID 2283088)). Details: primary human HUVEC with PBMC; actives raise or lower the signal.
Method: BSK_SAg is a cell-based, multiplexed-readout assay that uses umbilical vein endothelium and peripheral blood mononuclear cells, a human vascular primary cell co-culture, with measurements taken at 24 hours after chemical dosing in a 96-well plate.BSK_SAg_CD40 is one of 10 assay component(s) measured or calculated from the BSK_SAg assay. It is designed to make measurements of enzyme-linked immunosorbent assay, a form of binding reporter, as detected with fluorescence intensity signals by Enzyme-linked immunosorbent assay technology.Data from the assay component BSK_SAg_CD40 was analyzed into 1 assay endpoint. This assay endpoint, BSK_SAg_CD40, was analyzed with bidirectional fitting relative to DMSO as the negative control and baseline of activity. Using a type of binding reporter, gain or loss-of-signal activity can be used to understand changes in the signaling as they relate to the gene CD40. Furthermore, this assay endpoint can be referred to as a primary readout, because this assay has produced multiple assay endpoints where this one serves a signaling function. To generalize the intended target to other relatable targets, this assay endpoint is annotated to the cytokine intended target family, where the subfamily is inflammatory factor.
The levels of cell surface (or secreted, indicated by the prefix "s") biomarker endpoints were measured by ELISA. Overt cytotoxicity to cells in confluent adherent cultures (all systems other than the BT system) was assessed by measuring total protein levels using sulforhodamine B (SRB) staining in parallel cultures at the time of biomarker measurements, indicated as SRB endpoints. For proliferation assays for adherent cell types, individual cell types are cultured at sub-confluence and relative cell numbers quantified by SRB staining at time points optimized for each system (48 h: 3C and CASM3C systems; 72 h: BT and HDF3CGF systems; 96 h: SAg system). SRB was performed by staining cells with 0.1% SRB after fixation with 10% TCA and reading wells at 560 nm.Viability and proliferation of PBMC (T cells) was quantified by Alamar Blue reduction for the SAg and BT systems. For PBMC viability (referred to as PBMC Cytotoxicity within the assay endpoint names), cells were plated (75,000/well in a 96-well plate) and then chemical samples added for 1 h before addition of activators, SEB and TSST-1 (20 ng/mL final concentration each). Cells were incubated for 90 h. Then, Alamar Blue (20 uL/well) (Invitrogen, Cat DAL1100) was added for 6 h, and the plates were read with a fluorescence microplate reader at 546/580 nm (excitation/emission). For PBMC proliferation, cells were plated and activated as above but incubated for only 16 h prior to addition of Alamar Blue. Plates were read after 6 h.

SMILES	outcome	AC50
CCOCCO	inactive	–
Cc1ccc(O)cc1	inactive	–
COC(=O)c1ccccc1O	inactive	–
CC1=CC(=O)CC(C)(C)C1	inactive	–
CC(C)CCCCCCOC(=O)c1ccc(C(=O)OCCCCCCC(C)C)c(C(=O)OCCCCCCC(C)C)c1	inactive	–
C1=CCCC=CCCC=CCC1	inactive	–
O=c1[nH]c2ccc(S(=O)CCN3CCC(Cc4ccc(F)cc4)CC3)cc2o1 (stereo not given)	inactive	–
CCCCCCCCO	inactive	–
CNS(=O)(=O)c1cc(C(=O)N2CCC(CCN3C4CCC3CC(n3c(C)nc5ccccc53)C4)(c3cccc(F)c3)CC2)c(Cl)cc1F (stereo not given)	–	23.2 µM (active)
COCCOc1cc2cc(C(=O)NC3CCN(C(C)C)CC3)n(CC(=O)Nc3ccc(Cl)cn3)c2cn1	inactive	–
CCOCCOCCOCCO	inactive	–
CN(C)c1ccc(N=NS(=O)(=O)O)cc1	inactive	–
NC(=O)NO	inactive	–
CCCCCCCCCCCCCCCO	–	37.3 µM (active)
O=C(O)CCN(C1(C(=O)NO)CCCC1)S(=O)(=O)c1ccc(Oc2ccc(F)cc2)cc1	inactive	–
COC(=O)c1c(Cl)c(Cl)c(C(=O)OC)c(Cl)c1Cl	–	20 µM (active)
CC/C(=C\C(=N/O)C(N)=O)C(C)[N+](=O)[O-] (stereo not given)	inactive	–
Cn1c(=O)cc(Oc2ccc(F)cc2F)c2cnc(NCC(C)(C)O)nc21	inactive	–
CC(C)CC(C)(O)C#CC(C)(O)CC(C)C (stereo not given)	inactive	–
Nc1ccc(Nc2ccccc2)cc1	–	3.97 µM (active)

SMILES	outcome	AC50
CC1(C)C(=O)N(Br)C(=O)N1Br	inactive	–
Cc1ccc(C)c(O)c1	inactive	–
CCn1nc(Cc2ccccc2)cc1C1CCN(C[C@H]2C[C@H](N(C)[C@@H](C(=O)O)C(C)C)C[C@@H]2c2cccc(F)c2)CC1	inactive	–
CCC(C)(C)C(=O)O[C@H]1C[C@@H](C)C=C2C=C[C@H](C)[C@H](CC[C@@H]3C[C@@H](O)CC(=O)O3)[C@H]21	–	3.99 µM (active)
CCOC(=O)c1ccc(C2CCC(NC[C@H](O)COc3ccc(O)c(NS(C)(=O)=O)c3)CC2)cc1 (stereo not given in full)	inactive	–
CC(O)CN(CCN(CC(C)O)CC(C)O)CC(C)O (stereo not given)	inactive	–
CCOC(=O)COc1ccc2c(c1)CC(NCC(O)c1cccc(Cl)c1)CC2 (stereo not given)	–	28.8 µM (active)
O=C(O)c1cc(N=Nc2ccc(S(=O)(=O)Nc3ccccn3)cc2)ccc1O	inactive	–
CCCCC(CC)COC(=O)c1ccc(C(=O)OCC(CC)CCCC)cc1 (stereo not given)	inactive	–
CC(C)CCO	inactive	–
Nc1cccc(N)c1	inactive	–
CCCN(C1CCN(C(=O)C2CCNCC2)CC1)[C@@H]1CCc2ccc(OC)cc2C1	inactive	–
COc1ccc(-n2nc(C(F)F)cc2-c2ccc(S(C)=O)cc2)cc1 (stereo not given)	inactive	–
COC(=O)CC(=O)OC	inactive	–
Cn1cnc([N+](=O)[O-])c1Sc1ncnc2nc[nH]c12	inactive	13.3 µM (active) and 8.21 µM (active)
CCc1cc(SCc2sc(-c3ccc(C(F)(F)F)cc3)nc2CN2CCN(c3ccc(OC)cc3)CC2)ccc1OCC(=O)O	–	11.7 µM (active)
O=C1CCCCCN1	inactive	–
CCCC(=O)OCC	inactive	–
COCCOCCOCCOC	inactive	–
